{
  "source": "PubChem BioAssay (EPA / NIEHS)",
  "note": "Where a structure was tested more than once in an assay, its records may differ in their call. Activity calls are given as the source filed them. How the source made its calls: active means hit-call score of the fitted dose curve at least 0.9, where 1 is the maximum; inactive means score below 0.9.",
  "data": [
    {"tested_on": "not listed separately", "assay": "ATG_CRE_CIS: Attagene CIS-FACTORIAL HepG2 Assay for human cAMP Responsive Element (CRE) binding protein 3 (AID 2282926)", "details": "HepG2 CRE cis-reporter, Attagene multiplexed mRNA; actives raise or lower the signal", "procedure,_shortened": "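Multiplexed transcription-unit reporters transfected into HepG2; 24 h dosing; RT-PCR/capillary electrophoresis fluorescence read-out; bidirectional fit vs DMSO.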", "values": [
      {"smiles": "O=C1OC2(c3ccccc31)c1cc(I)c(O)c(I)c1Oc1c2cc(I)c(O)c1I", "outcome": "inactive"},
      {"smiles": "CC(C)C=O", "outcome": "inactive"},
      {"smiles": "CCCCCCCCCCCC(=O)O", "outcome": "inactive"}
    ]},
    {"biological_target": "CCAAT/enhancer-binding protein beta (Homo sapiens) (UniProt P17676)", "sequence (P17676 whole entry, looked up)": "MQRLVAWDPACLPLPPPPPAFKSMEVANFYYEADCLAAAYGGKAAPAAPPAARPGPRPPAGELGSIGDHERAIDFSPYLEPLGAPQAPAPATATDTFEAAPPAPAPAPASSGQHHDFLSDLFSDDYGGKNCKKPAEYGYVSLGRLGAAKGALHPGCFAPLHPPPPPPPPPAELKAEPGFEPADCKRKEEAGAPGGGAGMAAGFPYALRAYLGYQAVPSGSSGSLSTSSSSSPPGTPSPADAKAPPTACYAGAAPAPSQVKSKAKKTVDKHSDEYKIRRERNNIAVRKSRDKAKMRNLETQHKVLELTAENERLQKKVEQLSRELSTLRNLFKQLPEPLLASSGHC", "assay": "ATG_C_EBP_CIS: Attagene CIS-FACTORIAL HepG2 Assay for human CCAAT/Enhancer Binding Protein (C/EBP) beta (AID 2282927)", "details": "HepG2 Attagene cis-factorial transcription factor reporter; actives raise or lower the signal", "procedure,_shortened": "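HepG2 transiently transfected with multiplexed reporter units under cis-regulatory promoters reporting endogenous C/EBPb activity. After 24 h exposure, reporter mRNA assayed by RT-PCR, fluorescent labelling, HpaI digestion and capillary electrophoresis; bidirectional fitting versus DMSO.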", "values": [
      {"smiles": "Nc1cc(Cl)c(-c2cc(Cl)c(N)cc2Cl)cc1Cl", "outcome": "inactive"},
      {"smiles": "CCCCCCCCCC=CCC1CC(=O)OC1=O", "note": "(configuration not stated)", "outcome": "inactive"},
      {"smiles": "O=C(Nc1cccc([N+](=O)[O-])c1)c1cc2ccccc2cc1O", "outcome": "inactive"},
      {"smiles": "CNNCc1ccc(C(=O)NC(C)C)cc1", "outcome": "inactive"},
      {"smiles": "CCOCCOCC", "outcome": "inactive"},
      {"smiles": "Cc1cc(=O)oc2cc(O)ccc12", "outcome": "inactive"},
      {"smiles": "CC1CCC(C(=O)O)CC1", "note": "(configuration not stated)", "outcome": "inactive"},
      {"smiles": "Cc1cncc(C)c1", "outcome": "inactive"},
      {"smiles": "CN(CCO)S(=O)(=O)C(F)(F)C(F)(F)C(F)(F)C(F)(F)C(F)(F)C(F)(F)C(F)(F)C(F)(F)F", "outcome": "inactive"},
      {"smiles": "Oc1cc2ccccc2cc1O", "outcome": "inactive"},
      {"smiles": "CCCCCCCC(OC)OC", "outcome": "inactive"},
      {"smiles": "CCc1cccc(CC)c1N(COC)C(=O)CS(=O)(=O)O", "outcome": "inactive"},
      {"smiles": "O=C(NCc1ncc(C(F)(F)F)cc1Cl)c1c(Cl)cccc1Cl", "outcome": "inactive"},
      {"smiles": "CCCCCCc1ccc(N)cc1", "outcome": "inactive"},
      {"smiles": "O=C1OC(=O)c2cc(-c3ccc4c(c3)C(=O)OC4=O)ccc21", "outcome": "inactive"},
      {"smiles": "O=C(O)CCC(F)(F)C(F)(F)C(F)(F)C(F)(F)C(F)(F)C(F)(F)F", "outcome": "inactive"},
      {"smiles": "CCCCCCCCC1CCC(=O)O1", "note": "(configuration not stated)", "outcome": "inactive"},
      {"smiles": "CCN(CC)CC", "outcome": "inactive"},
      {"smiles": "O=C1OC2(c3ccccc31)c1cc(I)c(O)c(I)c1Oc1c2cc(I)c(O)c1I", "outcome": "inactive"},
      {"smiles": "C=C(c1ccc(C(=O)O)cc1)c1cc2c(cc1C)C(C)(C)CCC2(C)C", "AC50": "0.0309 µM (active)", "outcome": "inactive"},
      {"smiles": "CCOC=O", "outcome": "inactive"},
      {"smiles": "CC=O", "outcome": "inactive"},
      {"smiles": "O=S(=O)(c1ccc(OCc2ccccc2)cc1)c1ccccc1O", "AC50": "23.1 µM (active)"},
      {"smiles": "Clc1ccc(Nc2nnc(Cc3ccncc3)c3ccccc23)cc1", "outcome": "inactive"},
      {"smiles": "CC(C)C=O", "outcome": "inactive"},
      {"smiles": "COC(=O)CC(C(C)=O)C(=O)OC", "note": "(configuration not stated)", "outcome": "inactive"},
      {"smiles": "C=CC(=O)OCCC(F)(F)C(F)(F)C(F)(F)C(F)(F)C(F)(F)C(F)(F)F", "outcome": "inactive"},
      {"smiles": "CC1=CC(=O)c2ccccc2C1=O", "outcome": "inactive"},
      {"smiles": "C=Cc1ccc(O)c(OC)c1", "outcome": "inactive"},
      {"smiles": "CCCCCCCCCCCC(=O)O", "outcome": "inactive"},
      {"smiles": "CCCCCCC(C)(C)C(=O)O", "outcome": "inactive"},
      {"smiles": "CCCCCCCCCCCC[N+](C)(C)CCCCCCCCCCCC", "AC50": "16.4 µM (active)"},
      {"smiles": "CC(C)(C)C1CCCCC1O", "note": "(configuration not stated)", "outcome": "inactive"},
      {"smiles": "FCOC(C(F)(F)F)C(F)(F)F", "outcome": "inactive"},
      {"smiles": "C=CC(C)(CCC=C(C)C)OC(C)=O", "note": "(configuration not stated)", "outcome": "inactive"},
      {"smiles": "NC(C(F)(F)F)C(F)(F)F", "outcome": "inactive"},
      {"smiles": "COCC1CCC(CO)CC1", "note": "(configuration not stated)", "outcome": "inactive"},
      {"smiles": "FC(F)=C(F)C(F)(F)C(F)(F)C(F)(F)C(F)F", "outcome": "inactive"}
    ]}
  ]
}
